Laboratory results as given in the supplement of paper PMC9588786.
± gives the standard deviation of the averaged measurements.
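Also: viability read as CCK-8 absorbance at 450 nm in cells co-exposed to the GPX4 inhibitor RSL3, relative to a 0.01% DMSO vehicle control.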

What follows are compounds tested on HT-1080 (assay: relative cell viability with RSL3 co-treatment (fraction of control); higher = stronger protection from RSL3-induced ferroptosis (higher viability)). Settings: 10 µM.
`CC[C@H](Nc1ncnc2[nH]cnc12)c1nc2cccc(F)c2c(=O)n1-c1ccccc1` [Idelalisib (CAL-101, GS-1101)] gave a relative cell viability of 0.753 ± 0.031.
`c1cc(-c2cnn3cc(-c4ccc(OCCN5CCCCC5)cc4)cnc23)ccn1` [Dorsomorphin 2HCl] was tested, and the relative cell viability was 0.463 ± 0.18.
Work on `CCC(=O)Nc1cccc(Oc2nc(Nc3ccc(N4CCN(C)CC4)cc3OC)ncc2Cl)c1` yielded a relative cell viability of 0.803 ± 0.097.
Compound `Cc1cn(-c2cc(NC(=O)c3ccc(C)c(Nc4nccc(-c5cccnc5)n4)c3)cc(C(F)(F)F)c2)cn1` [Nilotinib (AMN-107)] has a relative cell viability of 0.507 ± 0.021.
`Oc1c(F)cc(-c2cnccc2-c2ccc(N3CCOCC3)cc2)cc1F` showed a relative cell viability of 0.757 ± 0.072.
Work on `CNC(=O)c1cc(Oc2ccc(NC(=O)Nc3ccc(Cl)c(C(F)(F)F)c3)cc2)ccn1` [Sorafenib] yielded a relative cell viability of 0.693 ± 0.14.
Work on `O=C(c1cccc(Cl)c1F)N1CCN(Cc2cccc(Nc3nccs3)n2)CC1` yielded a relative cell viability of 0.573 ± 0.049.
`CCOC(=O)c1cnc2ccc(-c3cncc(NS(=O)(=O)c4ccccc4)c3)cn12` gave a relative cell viability of 0.717 ± 0.09.
With `Cc1cc(O)c2c(c1)C(=O)c1cccc(O)c1C2=O` [Chrysophanic Acid] the relative cell viability was 0.6567 ± 0.0058.
`Nc1ccc(-c2ccc3ncc4ccc(=O)n(-c5cccc(C(F)(F)F)c5)c4c3c2)cn1` [Torin 2] was tested, and the relative cell viability was 0.687 ± 0.047.
For `N#Cc1c(NC(=O)c2cccc3ccccc23)sc2c1CCCC2` [JNK Inhibitor IX], the relative cell viability was 0.573 ± 0.049.
For `Cc1cc(Nc2cc(CN3CCOCC3)c3nc(C)c(Cc4ccc(Cl)cc4F)n3n2)n[nH]1`, the relative cell viability was 0.383 ± 0.095.
Compound `CN1CCN(C2CCN(C(=O)Nc3cc(Oc4ccc(NC(=O)C5(C(=O)Nc6ccc(F)cc6)CC5)c(F)c4)ccn3)CC2)CC1` [Golvatinib (E7050)] has a relative cell viability of 0.717 ± 0.065.
